High-throughput results: PubChem, National Center for Advancing Translational Sciences (NCATS)
D2 ag-1 = agonists of human D2 dopamine receptor. activation, % at 2 µM. HEK293 T-REx D2 cells, calcium flux agonist mode. 340,000 compounds, 0.53% hits;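 active = activation over 3 SD above normal in the single-dose calcium agonist read, cut at about 30% in these data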; note: 0% is about no effect
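In this primary screen, compounds producing a positive calcium signal within 180 s of addition to tetracycline-induced, force-coupled HEK293 Trex D2 cells are flagged; cells are dye-loaded with a no-wash calcium kit beforehand.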
D2 antag = antagonizes the human D2 dopamine receptor | P14416 | HEK293 TREx D2 cells, calcium flux, dopamine EC80 | inhibition, % at 10 µM | 340,000 compounds, 2% hits | AID 485344; in the data active = inhibition above about 30%; inactive = below that, where a call was filed; note: 0% is about no effect
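HEK293 T-REx D2 cells, tet-induced, calcium dye no-wash. Cpd pintool add, 180 s kinetic, then EC80 DA, 180 s kinetic. Ca flux read.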
D2 PAM-1 = potentiates the human D2 dopamine receptor allosterically; potentiation, % (test concentration not listed); 360,000 compounds, 0.23% hits; DiscoveRx D2 beta-arrestin cells, luminescence, 90 min; 100% = 57 uM dopamine signal; in the data active = potentiation above about 50%; inconclusive = mostly about 30% to 49%
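PathHunter D2 cells, attached overnight at 37 deg C, received compound in DMSO plus dopamine at EC20 (50 nM final) for 90 min at 37 deg C. Beta-arrestin recruitment was read as luminescence after 1 h with detection reagent at ambient temperature.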
D2 ag-2 = activates the human D2 dopamine receptor | P14416 | DiscoveRx PathHunter D2 beta-arrestin, luminescence, 90 min; 100% = 57 uM dopamine signal | activation, % (no concentration beside the values) | 360,000 compounds, 0.084% hits | AID 624465; in the data active = activation above about 40%; inconclusive = between about 15% and that limit
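Agonist mode: compounds alone added to overnight-plated D2 PathHunter cells for 90 min at 37 C, with 57 uM final dopamine (EC100) defining full response. Beta-arrestin recruitment detected by chemiluminescent reagent, read after 1 h at ambient temperature.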
D2 PAM-2 = D2 dopamine receptor (human) potentiation; HEK293 T-REx D2, calcium flux, EC20 dopamine potentiation; potentiation, % at 10 µM; 340,000 compounds, 0.34% hits;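 active = potentiation over 3 SD above the plate norm, cut at about 30% in these data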; note: 0% is about no effect
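Cells plated with tetracycline inducer and held overnight at 30 C; calcium dye loaded 30–90 min at room temperature; baseline taken, compound added and read 180 s; EC20 dopamine then added and read 180 s.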
D3 arrestin ag = D3 receptor agonism confirmed, beta-arrestin readout; shares compounds with D2 ag-1; DiscoveRx D3 beta-arrestin cells, luminescence, 90 min; Potency, µM (titrated, usually from 76.9 µM), without a hit: at the highest dose activation, most hits filed as activators; 2,300 compounds, 4% hits;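 note: potency is the fitted concentration of half-maximal effect; 100% = dopamine control response; nearly all actives have a fitted effect of over 70% in size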
Target sequence (P35462 whole entry, looked up): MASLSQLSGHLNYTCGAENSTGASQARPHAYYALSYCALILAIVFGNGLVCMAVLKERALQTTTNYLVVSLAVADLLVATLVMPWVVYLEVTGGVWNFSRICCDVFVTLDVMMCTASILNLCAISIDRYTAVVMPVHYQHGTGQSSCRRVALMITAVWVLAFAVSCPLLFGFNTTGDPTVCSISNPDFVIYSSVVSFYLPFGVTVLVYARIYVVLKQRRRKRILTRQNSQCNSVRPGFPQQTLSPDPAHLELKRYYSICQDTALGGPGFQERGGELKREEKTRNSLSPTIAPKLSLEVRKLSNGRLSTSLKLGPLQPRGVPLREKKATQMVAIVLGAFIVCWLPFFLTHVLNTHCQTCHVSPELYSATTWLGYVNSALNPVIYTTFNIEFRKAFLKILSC
D2 ag-3 = D2 receptor agonism, beta-arrestin counterscreen. shares compounds with D2 ag-1. DiscoveRx PathHunter D2 beta-arrestin, luminescence, 90 min; response scale: percent relative to full dopamine signal. Potency, µM (top dose mostly 76.9 µM), without a hit: at the highest dose activation, most hits filed as activators. 2,300 compounds, 5.9% hits; note: potency is the fitted concentration of half-maximal effect; % of control where 0% means no effect; nearly all actives have a fitted effect of over 70% in size
An asterisk follows results filed as active; ? = inconclusive; · = no result shown. Only some compounds are listed: those with a hit (about 2.4% of all), similar ones and a draw of the others. Unless noted, calls come from the whole dose curve; as a rule, active = well fitted activation curve with a large enough effect; inconclusive = small, poorly fitted or top-dose-only effect; inactive = flat fitted curve, though single readings scatter.

SMILES	D2 ag-1	D2 antag	D2 PAM-1	D2 ag-2	D2 PAM-2	D3 arrestin ag	D2 ag-3
COc1ccc(C(=O)CCN2CCN(c3ccccc3OC)CC2)cc1	-1	-7	-15	-3	-3	·	·
COc1cccc(NC(=O)Cn2c(=O)n(-c3cccc(OC)c3)c(=O)c3sc4ccccc4c32)c1	-1	·	·	·	1	·	·
CCCN(CC(=O)Nc1ccc(Cl)cc1Cl)C(=O)/C=C/c1ccco1	42*	17	-17	1	-17	-3%	0%
Cc1cccc(C(=O)N2CCc3cc(CNC(=O)c4cc5ccccc5[nH]4)ccc32)c1	0	·	·	·	-14	·	·
COc1ccc(S(=O)(=O)NCC(c2ccc3c(c2)OCO3)N2CCN(c3ccccc3)CC2)cc1 (centres undefined)	66*	73*	28	?	-26	16%	11µM*
O=C(CC(=O)Nc1ccc(F)cc1F)Nc1ccc(F)cc1F	-2	23	-5	-1	-6	·	·
CC1(c2ccc(OC(F)F)cc2)NC(=O)N(CC(=O)Nc2cccnc2Cl)C1=O (centres undefined)	12	1	3	-8	11	-6%	-1%
CCN(CC)CCNC(=O)c1ccc(-n2c(-c3ccccc3)cc3c2CCCC3)cc1	-1	·	·	·	2	·	·
COc1ccccc1N1CCN(CCC(=O)Nc2ccc3c(c2)OCO3)CC1	55*	80*	-16	-1	-18	-4%	1%
O=C(NCCc1ccccc1)c1ccc(-c2ccccc2C(F)(F)F)o1	-1	-8	-17	0	-19	·	·
COc1ccc(Oc2ncc(CN3CCN(c4ccccc4)CC3)s2)cc1	72*	76*	27	42*	-27	?	5.6µM*
COc1cccc(-c2noc(N)c2C#N)c1	0	-1	?	?	3	·	·
CCN(C(=O)Cn1nc(Cc2cccnc2)c2ccccc2c1=O)c1cc(C)ccc1C	0	·	·	·	5	·	·
CCOc1ccc(NC(=O)CCN2CCN(c3ccccc3OC)CC2)cc1	27	61*	-31	1	-28	-7%	4%
Nc1c(Cl)c(Cl)nc(C(=O)OCC(=O)NC2CCCCC2)c1Cl	64*	57*	?	53*	-11	19%	?
CN(C)S(=O)(=O)c1ccc(NC(=O)CN2CCN(c3ccccn3)CC2)cc1	65*	30*	15	?	-18	1.4µM*	?
CCCCC1CCC(C(=O)N2CC(=O)Nc3ccc(Br)cc3C2c2ccc(F)cc2)CC1 (centres undefined)	-1	·	·	·	16	·	·
CC1CN(C(=O)CCC(=O)NCc2ccc(F)cc2)c2ccccc2S1 (centres undefined)	0	-10	-1	-2	-3	·	·
Nc1nonc1-c1nc2ccccc2n1CC(=O)N1CCCCC1	-1	-9	-10	-4	-7	·	·
Cn1c(C=O)c(C#CC(C)(C)O)c2ccccc21	0	-7	-14	2	4	-4%	-4%
COc1ccc(/C=C/c2nc(C#N)c(N3CCCCC3)o2)cc1OC	1	·	·	·	15	·	·
O=C(N/N=C/c1cccc(O)c1)N/N=C/c1cccc(O)c1	2	24	3	2	-4	·	·
COc1ccc(CNc2nc3c(c(=O)n(C)c(=O)n3C)n2Cc2ccccc2Cl)cc1	0	·	·	·	-4	·	·
Fc1cccc(CN2CCN(c3ncccn3)CC2)c1	77*	83*	55*	80*	-29	?	1.4µM*
c1ccc(-c2ccc(CN3CCN(c4ncccn4)CC3)cc2)cc1	79*	118*	29	?	-32	?	?
SMILES	D2 ag-1	D2 antag	D2 PAM-1	D2 ag-2	D2 PAM-2	D3 arrestin ag	D2 ag-3
Cc1ccc(CNC(=O)c2cccc3c2C(=O)c2ccc(N4CCOCC4)cc2S3(=O)=O)cc1	2	-4	3	-8	2	-2%	-2%
COC(=O)c1sccc1S(=O)(=O)N(CC(=O)Nc1cc(C)ccc1C)c1ccc(C)c(C)c1	1	·	·	·	0	·	·
CN(CC1COCCO1)C(=O)c1cc(COc2c(F)cccc2F)on1 (centres undefined)	-1	-6	-10	-4	-10	·	·
O=C(O)CCc1ccc(-c2ccc(Cl)cc2)n1CC(=O)O	0	9	-4	-3	9	·	·
COc1ccc(CCNC(=O)CCn2c(=O)c3ccccc3n(Cc3ccccc3C)c2=O)cc1OC	-2	·	·	·	9	·	·
CCCC(=O)C1=C(c2cccc(OC)c2)N(C(=O)CCC)n2c(C)nnc2S1	0	·	·	·	-5	·	·
Cc1cc(C(C)(C)C)ccc1OCCN1CCCC1	·	·	-5	-5	·	-15%	-5%
Cc1cc(C)cc(Nc2cc(C)nc3nc(-c4ccco4)nn23)c1	-6	·	·	·	-5	·	·
O=C(CCN1CCN(c2ccccc2F)CC1)Nc1ccc(F)cc1	14	88*	-75	3	-16	?	7%
CCN1CC2=C(OC(N)=C(C#N)C2c2cccs2)/C(=C\c2cccs2)C1 (centres undefined)	41*	27	-22	0	-23	-11%	-2%
O=C(CCN1CCN(c2ccccc2)CC1)NNC(=S)Nc1ccccc1Cl	54*	66*	-24	7	-22	-3%	3%
COc1ccc(N2CCN(C(CNS(=O)(=O)c3cccs3)c3cccnc3)CC2)cc1 (centres undefined)	-1	12	-4	-2	26	·	·
O=C(CCN1CCN(c2ccccc2)CC1)N/N=C/c1ccccc1O	79*	91*	-11	7	-23	-22%	?
O=C(CN1CCN(C(=O)c2ccco2)CC1)Nc1cccc(S(=O)(=O)N2CCCC2)c1	30	13	3	6	2	17%	17%
O=C1C=C(c2ccc3ccccc3c2)C[C@@H](c2ccc(Cl)cc2)C1	1	-9	-6	0	-2	-11%	-2%
O=C(NCCCN1CCN(c2ccccc2F)CC1)C1CC(=O)N(C2CCCC2)C1 (centres undefined)	78*	84*	-2	6	-18	?	?
CSc1ncc(Cl)c(C(=O)N(Cc2ccc(C(C)C)cc2)C2CCS(=O)(=O)C2)n1 (centres undefined)	·	·	·	·	5	·	·
Cc1ccc(Nc2nnc(SC(C)C(=O)NCC3CCCO3)s2)cc1C (centres undefined)	-1	-14	-17	0	-10	·	·
O=C(O)CC1S/C(=N/N=C2CCCCC2)N(c2ccccc2)C1=O (centres undefined)	0	-12	-1	-1	10	·	·
CCN(CC(=O)Nc1cc(Cl)ccc1C)C(=O)C1CC(=O)N(Cc2ccccc2)C1 (centres undefined)	0	7	-13	3	-25	·	·
O=C(/C=C/c1ccc2c(c1)OCO2)NCCSCc1ccc(Cl)cc1	0	5	13	-3	-4	·	·
